Compounds without any hit were thinned out: in the full panel of roughly 83,000, 20% have a hit.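 48-hour exposure, single concentration, 96-well plates; percent growth endpoint where 0 means no net growth. Active: below 10.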 A number with no mark means an inactive call. Calls of active or inactive are those of the source.
System: OVCAR-8 ovarian
Assay: NCI-60 one-dose screen, 48 h (100 = growth as untreated, 0 = no growth, -100 = all killed)
Conditions: 10 µM unless noted

Row | SMILES | growth
1 | CCOC(=O)/C(C#N)=C\c1c[nH]c2ccccc12 | 85%
2 | CC(=O)N(C)N=Nc1ccc(C)cc1 | 112%
3 | COc1cc(C(=O)N2CCN(c3ccccc3)CC2)c2ccccc2n1 | 14.3%
4 | CCOC(=O)c1ccc(NC(=O)Nc2nccs2)cc1 | 8.24% (active)
5 | O=c1n(CC2CO2)c(=O)n(CC2CO2)n1CC1CO1 (stereo not drawn) | 75%
6 | CCCCCCCCCCCCSC1=C(Cl)C(=O)C(OC)=C(OC)C1=O | 28.7%
7 | Cc1ccc(N2C(=O)c3cccc4c(N)c(S(=O)(=O)O)cc(c34)C2=O)cc1 | 107%
8 | S=C=Nc1ccc2ccccc2c1 | 105%
9 | Oc1cccnc1CN1CCCC1 | 94.7%
10 | O=C1C=C(c2ccccc2)C(O)(c2ccccc2)C1 (stereo not drawn) | 106%
11 | Cc1cc(C)cc(OCC(=O)O)c1 | 100%
12 | Cc1cccc(C)c1NC(=S)/N=C\c1c(O)[nH]c(=O)[nH]c1=O | 108%
13 | NNC(=O)N/N=C1\C(=O)N(c2nccs2)C(=O)C(=O)C1c1nc2ccccc2s1 (stereo not drawn) | 95%
14 | O=[N+]([O-])c1c(O)c(CNCCCO)cc(CNCCCO)c1O | 106%
15 | O=C1Nc2ccccc2/C1=C\c1ccccc1O | 91.1%
16 | CN(C)c1ccc2c(N(C)C)cc(N(C)C)nc2c1 | 78.3%
17 | Cc1cccc(-[n+]2noc(N)n2)c1 | 100%
18 | O=S(Cc1ccccc1)/C(=C/NC(=S)Nc1cc(Cl)ccc1Cl)c1ccccc1 (stereo not drawn) | 113%
19 | CCNC(=O)OCCc1c2ccccc2nc2ccccc12 | 98%

Row | SMILES | growth
20 | CCCCn1cnc2c(=O)[nH]cnc21 | 115%
21 | Cc1cc(CC(=O)NCCO)n(CCO)c(=O)c1 | 103%
22 | CCCCCCCCCCC(=O)CCCCCCCCCC | 109%
23 | NC(=S)c1c(N)n(C2OC(CO)C(O)C2O)c2ncnc(N)c12 (stereo not drawn) | -10.3% (active)
24 | NC(=S)N/N=C/c1ccc(OC(=O)COc2ccccc2)cn1 | 29.6%
25 | CCOC(=O)CNC(=O)Sc1ccc(C(C)(C)C)cc1 | 94%
26 | c1ccc(Nc2ccccn2)nc1 | 100%
27 | C[n+]1c(/C=C\C=C\N2CCCCC2)sc2ccccc21 | -17.7% (active)
28 | CCC(=O)C1C(=O)c2ccccc2C1=O | 99.8%
29 | Cc1cc(NC(=O)c2ccccc2)c(Cl)cc1N | 95.9%
30 | O=C1C=C[C@H](O)[C@@]2(CO)O[C@@H]12 | 78.2%
31 | Oc1cc(O)c2c(c1)O[C@H](c1ccc(O)c(O)c1)[C@@H](O)C2 | 98%
32 | C(=C\c1ccncc1)/c1ccncc1 | 121%
33 | CCOC(=O)c1cc(C)[nH]c(=O)c1C#N | 108%
34 | NC(CCl)=NCC12CC3CC(CC(C3)C1)C2 | -26.8% (active)
35 | COC1=C(OC)C(=O)C(SC/C=C(\C)CCCC(C)CCCC(C)CCCC(C)C)=CC1=O (stereo not drawn) | 18.7%
36 | COc1ccc(Br)c2c1C(=O)CC2 | 106%
37 | N#C/C(=C\c1ccc(C#N)cc1)C(=O)c1ccccc1 | 101%
38 | CN1CCCN(C(c2ccccc2)c2ccc(Cl)cc2)CC1 (stereo not drawn) | 105%

From PubChem BioAssay (NCI)
